# In all, about 35,000 sequences were measured (“fluorescence intensity (a.u.)”: median about 10,000, highest 2% from about 52,000 on). This is one part of a sample in which the highest values are shown more often than they occur.
# Biological target: T1, OsWOX13 (Oryza sativa, UniProt Q5QMM3 1-267)
# T1 sequence: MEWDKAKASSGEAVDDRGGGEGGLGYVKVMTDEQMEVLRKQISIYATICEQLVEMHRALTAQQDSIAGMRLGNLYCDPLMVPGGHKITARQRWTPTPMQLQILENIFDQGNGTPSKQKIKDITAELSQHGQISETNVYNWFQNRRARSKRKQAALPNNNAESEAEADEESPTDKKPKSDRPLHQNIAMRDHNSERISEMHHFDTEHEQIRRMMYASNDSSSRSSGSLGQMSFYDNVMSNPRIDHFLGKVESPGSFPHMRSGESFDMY
# Assay: protein-binding microarray (RPBM); PBS, 2% BSA, 51.3 ng/ul salmon testes DNA, 50 uM zinc acetate, 200 nM TF, 25 C, 1 h; high values mean tight binding
# Conditions: protein: recombinant; tags: N-terminal polyhistidine and DsRed monomer fusion (pET32a); label: CyDye5-dUTP incorporated in the synthesized complementary strand; 3' TTTTT single-stranded linker to array surface; dsDNA, one strand shown
# In short: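 Using Ni–NTA, transcription factors fused N-terminally to polyhistidine and DsRed were purified after expression in E. coli BL21-CodonPlus. These were incubated at 200 nM with a blocked, double-stranded custom Agilent array for 1 h at 25 °C in a buffer containing 50 µM zinc acetate, and the array was washed. The binding signal is per-feature fluorescence intensity (arbitrary units) on an Axon 4000B scanner.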
row,Sequence,binding signal
1,GCTTAATTAGCCGCTTCAGTTGCACAGTAACTGAGGAACCCGGAGTCACCTAGTGCAG,32700 fluorescence intensity (a.u.)
2,AATTGATTAAGATGATGATGAAAGATAATACAGCTCGATCCGGAGTCACCTAGTGCAG,27100 fluorescence intensity (a.u.)
3,TTAATTAACGCGATTAATTAGCCGCAAATCTCAATCCAGGCGGAGTCACCTAGTGCAG,53200 fluorescence intensity (a.u.)
4,GATGAAGATTGATATTACCTGCGGCCGCCGGCGCCGCTGTCGGAGTCACCTAGTGCAG,7110 fluorescence intensity (a.u.)
5,AATAAATTGTGTGGAAATTTAGCTTGCCCAATCAGATTGACGGAGTCACCTAGTGCAG,16000 fluorescence intensity (a.u.)
6,TTTTAGGATGATTTAATTGTAAATTTAAAATTAAAATGGTCGGAGTCACCTAGTGCAG,35400 fluorescence intensity (a.u.)
7,GGCAAATTGTCAAGGTTAACCGTAAATCTACAGTGCCAATCGGAGTCACCTAGTGCAG,15500 fluorescence intensity (a.u.)
8,TCCATTGATTGAGGAATAGTGCCAGCTTTAGATTTGCTCCCGGAGTCACCTAGTGCAG,53400 fluorescence intensity (a.u.)
9,TTCCGGCCTAGATTGAATCTGGGTTTAACCGTAAGAGTCCCGGAGTCACCTAGTGCAG,6260 fluorescence intensity (a.u.)
10,GATGATTGATGGGAATATAGAGATCCCATGTTTTCCAGCTCGGAGTCACCTAGTGCAG,61000 fluorescence intensity (a.u.)
11,TTGGGAAACGGAGGAAGTAATTAATTAGTCTTTGTGGAAACGGAGTCACCTAGTGCAG,3790 fluorescence intensity (a.u.)
12,ATTGATGATTTAATGAAACTAATTTGATATTGTAGATGTTCGGAGTCACCTAGTGCAG,48300 fluorescence intensity (a.u.)
13,TGCACGCTAATTTGCCTTGCTGCTGCTGCTACTAGGGCGGCGGAGTCACCTAGTGCAG,4920 fluorescence intensity (a.u.)
14,GATTATAAATTACAAGTGTTAATTTGATGAATTTTGTTATCGGAGTCACCTAGTGCAG,19500 fluorescence intensity (a.u.)
15,TTTGGATTGGCCAGAACAAGATATACTTTCGAATCTTTTGCGGAGTCACCTAGTGCAG,11300 fluorescence intensity (a.u.)
16,ATTGACTTGACGACCGCCATGAATTCATCTCATCTCATCTCGGAGTCACCTAGTGCAG,5970 fluorescence intensity (a.u.)
17,ATCTATCTATCTATCTATCTATCTATCTATCTATCTATCTCGGAGTCACCTAGTGCAG,20600 fluorescence intensity (a.u.)
18,ATAAAATTAAAGTAAATGTGATACAAACGTGGCATGTTTGCGGAGTCACCTAGTGCAG,8490 fluorescence intensity (a.u.)
19,TTAATTAACTCAGCTTCTAGTTCATATGACTCTTGCTAATCGGAGTCACCTAGTGCAG,8400 fluorescence intensity (a.u.)
20,CCCTTGATTTACTTGATAATTTGTTATAGGTCCCTATCCCCGGAGTCACCTAGTGCAG,53400 fluorescence intensity (a.u.)
21,CTAATGACGAATTAATTAGAATTAATAGATTTATCTTGCACGGAGTCACCTAGTGCAG,53300 fluorescence intensity (a.u.)

row,Sequence,binding signal
1,TCTAATTGAAATTATTGTGTTTATGTATAAAGACAAATACCGGAGTCACCTAGTGCAG,24900 fluorescence intensity (a.u.)
2,GTAGTTAACCATTTAACCTGATGATGTGAGGACGAAAGAACGGAGTCACCTAGTGCAG,4950 fluorescence intensity (a.u.)
3,CAGACTGACAAGTGACAAGCAGAGGGCATCTCAGTACGCGCGGAGTCACCTAGTGCAG,3390 fluorescence intensity (a.u.)
4,AAGGTTAATTGGATCCATGCCACGCGAATTGTGGCAAATCCGGAGTCACCTAGTGCAG,22100 fluorescence intensity (a.u.)
5,TGCTTTTCATGTTTATTGATTTAGGCGCACCTGTTCTGTTCGGAGTCACCTAGTGCAG,3190 fluorescence intensity (a.u.)
6,ACTGATTTGTTTTATTGTTTTGATTTTAATCCTCTCAATTCGGAGTCACCTAGTGCAG,38800 fluorescence intensity (a.u.)
7,TCTATAAATTGGCCTAGTACCTGGAAAGTGAAATCTGCCACGGAGTCACCTAGTGCAG,7920 fluorescence intensity (a.u.)
8,AAAATTGATGTTCTCTTTGGTGCATTTCTTTCTTATTGTCCGGAGTCACCTAGTGCAG,26800 fluorescence intensity (a.u.)
9,ATTTCAGATTGGGTTATTTGAGAGCTAAATTTCTAATGTACGGAGTCACCTAGTGCAG,4680 fluorescence intensity (a.u.)
10,AGGTGGCCCCATTAATTGATGATGAAATGCAAACCTAAATCGGAGTCACCTAGTGCAG,9480 fluorescence intensity (a.u.)
11,TGTGTTCTTGATTTGTGTTGTGTTTGTAGATCGTAGTTTGCGGAGTCACCTAGTGCAG,10200 fluorescence intensity (a.u.)
12,TGATGGGAAAACTTTAAAATTAATTTTGAATTTAAGGTTGCGGAGTCACCTAGTGCAG,4960 fluorescence intensity (a.u.)
13,GGTAATTGATTATGCACCTGATCTAGATACATGTACAGCTCGGAGTCACCTAGTGCAG,61800 fluorescence intensity (a.u.)
14,CCCACATGCCAGACTGATTGCCAGTCATGAGCAAGGGTCCCGGAGTCACCTAGTGCAG,23900 fluorescence intensity (a.u.)
15,GCTTGACGACACCATTCGGATTGTTCCATCACTTCCATACCGGAGTCACCTAGTGCAG,3540 fluorescence intensity (a.u.)
16,GTAGATCAATTTCCTTAACCGAATATAGCAAGAATCCGACCGGAGTCACCTAGTGCAG,3270 fluorescence intensity (a.u.)
17,TTTTGATGAAATAAACTATGAAAATCCTGTGAAATTCATGCGGAGTCACCTAGTGCAG,7340 fluorescence intensity (a.u.)
18,TATGAGATATCATTTAATTATATAATAAATATAATGATGTCGGAGTCACCTAGTGCAG,4610 fluorescence intensity (a.u.)
19,CTAAAATTGGAGACGTCACTACAAACGTACGCACTCTTTGCGGAGTCACCTAGTGCAG,6760 fluorescence intensity (a.u.)
20,ATTAATTAATTAATTAATTAATTAATACTCCTCTCTTCCACGGAGTCACCTAGTGCAG,65500 fluorescence intensity (a.u.)
21,TGTTAATTTGAAATTTGGAAGATGTAATTAACTGTTGCCACGGAGTCACCTAGTGCAG,46900 fluorescence intensity (a.u.)

# Source: article PMC7819943, “Rice protein-binding microarrays: a tool to detect cis-acting elements near promoter regions in rice”
